# Assay results from PubChem BioAssay (NCI).
# The panel holds about 79,000 compounds, 15% with a hit somewhere; the sample as a whole holds those more often. Unmarked numbers belong to inactive results. No stated cut-off is given here; in the data, active means growth inhibition above about 70%; inactive means the rest.
# Test: NCI Yeast Anticancer Drug Screen. Data for the rad50 strain (AID 155);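 further: 0% = growth of vehicle-only cultures of the same strain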
# Settings: S. cerevisiae rad50 strain growth inhibition; at 50.0 µM; hits give high values
# Method in brief: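 Growth of the mutant yeast was measured after compound exposure and referenced to vehicle-treated cultures.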
row,Structure (SMILES),growth inhibition
1,COc1cc(/C=C(\C#N)C(=O)c2ccccc2)ccc1OCc1ccccc1,-1.1%
2,COC(=O)c1[nH]c(=O)c(C#N)c(C(=O)OC)c1C(=O)c1ccccc1,5%
3,CCCNc1ccc(C2=NCCCN2)cc1,0.55%
4,Nc1ccc(N)c([N+](=O)[O-])c1,-30.9%
5,COc1cc2cc(OC(C)=O)c3cc4c(cc3c2c(OC)c1OC)OCO4,-18.4%
6,CC(=O)OCC1OC(OC2=C(CC=C(C)C)C(=O)c3ccccc3C2=O)C(OC(C)=O)C(OC(C)=O)C1OC(C)=O (stereo not drawn),-7.2%
7,CNS(=O)(=O)c1ccc(Cl)c(Cl)c1,-43.2%
8,CCCCC1(CC)COC(CCC)OC1 (stereo not drawn),26.4%
9,O=C1C=C(Nc2ccc([N+](=O)[O-])cc2)c2ccccc2C1=O,18.4%
10,C#CC(C)(O)c1ccc(Cl)cc1 (stereo not drawn),14.4%
11,NCC(=O)CCC(=O)O,6.3%
12,COc1ccc(C2OC(N)=C(O)C2=O)cc1OC (stereo not drawn),-4.25%
13,O=C1OC[C@H]2[C@H](c3ccc(O)c(O)c3)c3cc(O)c(O)cc3C[C@H]12,24.9%
14,CCN=c1cc2sc3cc(NCC)c(C)cc3nc-2cc1C,-22.1%
15,O=[N+]([O-])c1ccc(/C=C/C=C/c2ccccc2)c(Cl)c1,-8.75%
16,CC(C)NC(=O)OCc1c(COC(=O)NC(C)C)c(-c2ccc(Cl)c(Cl)c2)n2c1SCC2,33.9%
17,O=[N+]([O-])c1cccc(N=Nc2ccc(O)cc2O)c1,30.6%
18,O=c1[nH]cc(Cl)cc1O,-0.15%
19,CCN(CC)c1ccc2nc3ccc(=[N+](CC)CC)cc-3oc2c1,-213%
20,O=C1OC(=O)C2C1C1(Cl)C(Cl)=C(Cl)C2(Cl)C2C(=O)OC(=O)C21 (stereo not drawn),2.45%

row,Structure (SMILES),growth inhibition
1,CNc1nc(NC)c2cn[nH]c2n1,17.7%
2,CC1=CC(C)(C)NC(=S)N1c1ccc(S(=O)(=O)O)c2cccc(S(=O)(=O)O)c12,-4.8%
3,CC(C)=NNc1ccc([N+](=O)[O-])cc1[N+](=O)[O-],35.1%
4,Cc1c(C(=O)O)c(=O)n(-c2ccccc2)n1C,3.1%
5,O=c1cc(-c2ccccc2)[nH]c(=S)[nH]1,-13.4%
6,C=CCNC(=O)c1ccc(OC)cc1,12.5%
7,CC[N+](C)(CC)CCO,13.7%
8,Cc1cccc(C(=O)N(C(C)C)C(C)C)c1,-0.9%
9,NC(C(=O)O)c1ccc([N+](=O)[O-])cc1 (stereo not drawn),-0.45%
10,OC1OC(COC(c2ccccc2)(c2ccccc2)c2ccccc2)C(O)C(O)C1O (stereo not drawn),-11.9%
11,Cc1ccc(/C(C#N)=C/c2ccc3c(c2)OCO3)cc1,23.6%
12,O=c1cc(-c2ccccc2)nc2cc(-c3ccco3)[nH]n12,-8.1%
13,CCOC(=O)C(O)C(O)C(=O)OCC (stereo not drawn),21.4%
14,Oc1ccc(O)cc1,20.6%
15,COc1cccc(COC(=O)Nc2ccccc2)c1OC,29.9%
16,CC(=O)Nc1cccc(NC(C)=O)n1,6.25%
17,Cc1cc(N)ccc1-c1ccc(N)cc1C,-3%
18,C=CCOC(=O)C(=O)OCC=C,18.8%
19,S=c1nn[nH]c2ccccc12,17.4%

# Test: NCI Yeast Anticancer Drug Screen. Data for the mec2-1 strain (AID 157)
# Settings: S. cerevisiae mec2-1 strain, at 50.0 µM, hits give high values
# Method in brief: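 Cells of the genetically defined mec2-1 yeast strain are incubated with test compound. Inhibition of growth is calculated against vehicle-treated controls.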
row,Structure (SMILES),growth inhibition
1,COc1cc(/C=C(\C#N)C(=O)c2ccccc2)ccc1OCc1ccccc1,-18.8%
2,COC(=O)c1[nH]c(=O)c(C#N)c(C(=O)OC)c1C(=O)c1ccccc1,-6.4%
3,CCCNc1ccc(C2=NCCCN2)cc1,-19.1%
4,Nc1ccc(N)c([N+](=O)[O-])c1,-17.8%
5,COc1cc2cc(OC(C)=O)c3cc4c(cc3c2c(OC)c1OC)OCO4,-10.8%
6,CC(=O)OCC1OC(OC2=C(CC=C(C)C)C(=O)c3ccccc3C2=O)C(OC(C)=O)C(OC(C)=O)C1OC(C)=O (stereo not drawn),3.85%
7,CNS(=O)(=O)c1ccc(Cl)c(Cl)c1,-5.1%
8,CCCCC1(CC)COC(CCC)OC1 (stereo not drawn),2.15%
9,O=C1C=C(Nc2ccc([N+](=O)[O-])cc2)c2ccccc2C1=O,-10.9%
10,C#CC(C)(O)c1ccc(Cl)cc1 (stereo not drawn),-2.15%
11,NCC(=O)CCC(=O)O,-3.7%
12,COc1ccc(C2OC(N)=C(O)C2=O)cc1OC (stereo not drawn),-23.1%
13,O=C1OC[C@H]2[C@H](c3ccc(O)c(O)c3)c3cc(O)c(O)cc3C[C@H]12,-2.45%
14,CCN=c1cc2sc3cc(NCC)c(C)cc3nc-2cc1C,-35.8%
15,O=[N+]([O-])c1ccc(/C=C/C=C/c2ccccc2)c(Cl)c1,-18.3%
16,CC(C)NC(=O)OCc1c(COC(=O)NC(C)C)c(-c2ccc(Cl)c(Cl)c2)n2c1SCC2,-7.95%
17,O=[N+]([O-])c1cccc(N=Nc2ccc(O)cc2O)c1,-5.65%
18,O=c1[nH]cc(Cl)cc1O,-3.3%
19,CCN(CC)c1ccc2nc3ccc(=[N+](CC)CC)cc-3oc2c1,-192%
20,O=C1OC(=O)C2C1C1(Cl)C(Cl)=C(Cl)C2(Cl)C2C(=O)OC(=O)C21 (stereo not drawn),12.4%

row,Structure (SMILES),growth inhibition
1,CNc1nc(NC)c2cn[nH]c2n1,2.3%
2,CC1=CC(C)(C)NC(=S)N1c1ccc(S(=O)(=O)O)c2cccc(S(=O)(=O)O)c12,-5.25%
3,CC(C)=NNc1ccc([N+](=O)[O-])cc1[N+](=O)[O-],12.8%
4,Cc1c(C(=O)O)c(=O)n(-c2ccccc2)n1C,-10.2%
5,O=c1cc(-c2ccccc2)[nH]c(=S)[nH]1,-11.9%
6,C=CCNC(=O)c1ccc(OC)cc1,6.5%
7,CC[N+](C)(CC)CCO,-3.8%
8,Cc1cccc(C(=O)N(C(C)C)C(C)C)c1,-4.95%
9,NC(C(=O)O)c1ccc([N+](=O)[O-])cc1 (stereo not drawn),-14.1%
10,OC1OC(COC(c2ccccc2)(c2ccccc2)c2ccccc2)C(O)C(O)C1O (stereo not drawn),-0.95%
11,Cc1ccc(/C(C#N)=C/c2ccc3c(c2)OCO3)cc1,25.5%
12,O=c1cc(-c2ccccc2)nc2cc(-c3ccco3)[nH]n12,-14.7%
13,CCOC(=O)C(O)C(O)C(=O)OCC (stereo not drawn),-15.8%
14,Oc1ccc(O)cc1,15%
15,COc1cccc(COC(=O)Nc2ccccc2)c1OC,21.4%
16,CC(=O)Nc1cccc(NC(C)=O)n1,10.8%
17,Cc1cc(N)ccc1-c1ccc(N)cc1C,-6.45%
18,C=CCOC(=O)C(=O)OCC=C,30.6%
19,S=c1nn[nH]c2ccccc12,22.6%
